Measured values from PubChem BioAssay (NCI).
This is part of a sample that, as a whole, favours compounds with a hit. Of some 83,000 tested, about 20% had one in any assay.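 Single-concentration screen, 48 h exposure, 96-well plates. Endpoint: percent growth. Below 10 = active.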 Active and inactive are the calls of the source.

Assays:
Assay in all cases: NCI-60 one-dose screen, 48 h (100 = growth as untreated, 0 = no growth, -100 = all killed)
[1] = system: NCI-H23 lung; details: 10 µM unless noted
[2] = system: NCI-H226 lung; details: 10 µM unless noted
[3] = system: NCI-H322M lung; details: 10 µM unless noted
[4] = system: HOP-62 NSCLC; details: 10 µM unless noted
[5] = system: NCI-H460 lung; details: 10 µM unless noted
[6] = system: HOP-92 NSCLC; details: 10 µM
[7] = system: NCI-H522 lung; details: 10 µM unless noted
[8] = system: A549/ATCC NSCLC; details: 10 µM unless noted
[9] = system: 786-0 renal; details: 10 µM unless noted
[10] = system: COLO 205 colon; details: 10 µM unless noted

Measured: growth

NC(N)=Nc1ccc(Oc2cccc(NC(N)=Nc3ccc(Cl)c(C(F)(F)F)c3)c2)cc1
inactive: [1] 60.2% | [2] 73% | [3] 64.6% | [4] 60.4% | [5] 26.8% | [6] 19.2% | [7] 39.6% | [8] 47.1% | [9] 81% | [10] 24.3%

CCCCCc1ccc(S(=O)(=O)Nc2cccc(-c3csc(NC(=O)CCCCCN4CCN(CCO)CC4)n3)c2)cc1
inactive: [1] 81.1% | [2] 92.7% | [3] 87.5% | [4] 85.1% | [5] 23.9% | [6] 62.7% | [7] 77.2% | [8] 74.5% | [9] 68.3% | [10] 72.8%

Nc1ccccc1NC(=O)c1ccc(NC(=O)C/C=C/c2cccnc2)cn1
active: [6] -7.8% | [7] 0.109% | [10] -21.9%
inactive: [1] 22.7% | [2] 25.1% | [3] 35.9% | [4] 27.1% | [5] 31.6% | [8] 33.5% | [9] 31.9%

O=C(NNc1nc2cc(F)ccc2n2c(CN3CCC(O)C3)ccc12)c1cnccn1 (configuration not stated)
inactive: [1] 20.2% | [2] 18.8% | [3] 24.8% | [4] 14.6% | [6] 23.2% | [8] 15.2% | [9] 16.2%
active: [5] 5.14% | [7] -0.38% | [10] 8.58%

CN(C)CCNC(=O)c1ccc(-c2nc3ccc4[nH]ncc4c3c3c2COCC3)cc1
inactive: [8] 38.5% | [9] 22.6%
active: [1] -5.76% | [2] 9.31% | [3] 2.32% | [4] 5.23% | [5] 6.12% | [6] -24.1% | [7] -46% | [10] -52.3%

Cc1ccc(-c2cc3nc(C(Cl)Cl)nc(-c4ccco4)n3n2)cc1
inactive: [1] 59.8% | [2] 87% | [7] 94.5% | [9] 59.5%
active: [3] 2.67% | [4] -12.3% | [5] -21.6% | [6] -0.128% | [8] 2.51% | [10] -39.4%

NC(=O)c1c(NC(=O)c2ccccc2C(F)(F)F)sc2c1CCC(=O)C2
active: [1] 4.77% | [6] -9.74% | [7] -1.13%
inactive: [2] 37.9% | [3] 105% | [4] 93.4% | [5] 58.4% | [8] 94% | [9] 37.5% | [10] 38.3%

COc1ccc(NC(=O)CSc2nnc(-c3ccc4nc(-c5ccc(OC)c(OC)c5)[nH]c4c3)o2)cc1OC
inactive: [1] 80.6% | [2] 93.1% | [3] 89.4% | [4] 98.8% | [5] 102% | [6] 85.6% | [7] 95.1% | [8] 101% | [9] 105% | [10] 113%

CCCCCc1ccc(S(=O)(=O)Nc2cc(-c3csc(NC(=O)CN4CCN(C)CC4)n3)ccc2OC)cc1
active: [3] 5.27% | [5] -61.5% | [7] -51.9% | [9] -75% | [10] -57.6%
inactive: [1] 49.8% | [2] 74.6% | [4] 60.3% | [6] 22.1% | [8] 15.1%

CCn1c(SCC(=O)Nc2cccc(C(=O)/C=C/c3ccccc3Cl)c2)nc2ccccc2c1=O
inactive: [1] 69.5% | [2] 81.9% | [3] 90.5% | [4] 93.7% | [5] 95.7% | [6] 72.7% | [7] 85.3% | [8] 78.6% | [9] 95.6% | [10] 114%

C=CCn1c(SCC(=O)Nc2ccc(C(=O)/C=C/c3ccc(C)cc3)cc2)nnc1-c1c[nH]c2ccccc12
inactive: [1] 97.7% | [2] 78.1% | [3] 97.1% | [4] 94.4% | [5] 102% | [6] 86.3% | [7] 81.3% | [8] 75.9% | [9] 103% | [10] 112%

COC(=O)C1(C)CCC[C@]2(C)[C@H]3C[C@H]4C(C(C)C)=C[C@]3(CC[C@@H]12)[C@H]1[C@@H]4[C@@H](OC(=O)c2ccco2)CC[C@@H]1OC(=O)c1ccco1 (some centres not stated)
inactive: [1] 104% | [2] 103% | [3] 106% | [4] 96.9% | [5] 117% | [6] 102% | [7] 99.6% | [8] 102% | [9] 94.3% | [10] 115%

COc1c(N2CC3CCCNC3C2)c(F)cc2c(=O)c(C(=O)N/N=C/c3ccc(F)cc3)cn(C3CC3)c12 (configuration not stated)
inactive: [1] 87.9% | [2] 109% | [3] 93.3% | [4] 98.9% | [5] 97.6% | [6] 50.2% | [7] 94.1% | [8] 91.5% | [9] 69.2% | [10] 96.3%

CCC1=Cc2cc(OC)ccc2OC12C=Cc1cc(OC)ccc1O2 (configuration not stated)
inactive: [1] 17% | [2] 65.4% | [3] 50.2% | [4] 64.3% | [6] 57.3% | [8] 26.5% | [9] 37.3%
active: [5] 4.15% | [7] -23.9% | [10] -6.28%

COc1ccc2c(c1)Oc1nc(N)c(C#N)c(N)c1C2Sc1ccc(C)cc1 (configuration not stated)
inactive: [3] 51.9% | [4] 100% | [8] 75.6%
active: [1] -19.3% | [2] -1.63% | [5] -37.6% | [6] -35.9% | [7] -51.5% | [9] -80.7% | [10] -16.7%

COc1cc(-c2nn(C(C)(C)C)cc2-c2ccnc(NCCCNS(=O)(=O)c3ccccc3)n2)ccc1Cl
inactive: [1] 74.4% | [2] 66% | [3] 87.2% | [4] 72.8% | [5] 71.1% | [6] 71.9% | [8] 51.4% | [9] 77.7% | [10] 101%

CS(=O)(=O)c1ccc(-c2nn(-c3ccccc3)cc2/C=N/NC(=O)c2nc(N)n[nH]2)cc1
inactive: [1] 96.3% | [2] 101% | [3] 104% | [4] 103% | [5] 83% | [6] 103% | [7] 94.2% | [8] 97.3% | [9] 96.8% | [10] 96.3%

CC1(C)[C@@H](O)CC[C@]2(C)[C@H]3CC[C@@H]4[C@H]5[C@H](C(=O)/C=C\c6ccc([N+](=O)[O-])cc6)CC[C@]5(O)CC[C@@]4(C)[C@]3(C)CC[C@@H]12
inactive: [1] 50.2% | [3] 90.8% | [4] 86.9% | [5] 51.8% | [6] 82.7% | [8] 61.8% | [9] 56.8% | [10] 106%
active: [2] -2.45%

ClC(Cl)c1nc(-c2ccco2)n2nc(-c3ccccc3)cc2n1
active: [3] -19.4% | [4] -1.03% | [5] -22.1% | [6] -9.05% | [8] -2.21% | [10] -17%
inactive: [1] 49.8% | [2] 97.5% | [9] 69.3%
